Reference: PubChem BioAssay (Tox21)
A number with no mark means an inactive call. Inconclusive results are not listed. A call without a number means that no potency is given here. The source made the active and inactive calls. Unless noted, calls come from the whole dose curve; as a rule, active = well fitted curve in the direction sought with a large enough effect in the repeat runs; inconclusive = weak or mixed curves; inactive = no such curve, though single readings can be large; an effect the other way counts as inactive or inconclusive.

What was measured:
[1] = qHTS assay to identify small molecule agonists of H2AX (AID 1224845; active = well fitted activation curve with a large enough effect in the signal ratio in the repeat runs, not every such curve was filed as active; the % refers to the signal ratio)
How it was run: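 Phospho-H2AX Ser139 measured by HTRF (ex 320 nm; em 665 and 620 nm) after 24 hr antibody incubation. Compounds, 15 concentrations, 0.76% DMSO, were applied to CHO-K1 cells for 3hr at 37C before lysis.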

[2] = qHTS assay to identify small molecule antagonists of the estrogen related receptor (ERR) signaling pathway from Tox21 library (AID 1224848); note: nearly all actives have a fitted effect of over 50% in size; note: potency is the fitted concentration of half-maximal effect
How it was run: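 Antagonist-mode screen of the Tox21 10K library in an NTP-provided ERR reporter cell line; 18 h compound exposure at 37 C, luminescence measured with ONE-Glo.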

[3] = qHTS assay to identify small molecule agonists of the estrogen related receptor (ERR) signaling pathway from Tox21 library (AID 1224849; calls by dose curve; note: nearly all actives have a fitted effect of over 15% in size); conditions: ERR reporter cell line, ONE-Glo luciferase, 18 h; at 92.4 µM (top of the series) unless noted
How it was run: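 ERR reporter cell line (NTP) seeded, rested 6 h at 37 C/5% CO2, then pinned with Tox21 compounds in DMSO. After 18 h at 37 C, ONE-Glo luciferase luminescence was read following 30 min at room temperature.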

[4] = A CellTox Green Cytotoxicity Assay to monitor cytotoxicity in HEK293 cells - 0 hour (AID 1224869); note: nearly all actives have a fitted effect of over 50% in size; note: potency is the fitted concentration of half-maximal effect
How it was run: (§1)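 HEK293 cells premixed with CellTox Green dye were seeded at 600 cells/well and left 5 h at 37 C/5% CO2 before pin transfer of 23 nL compound in DMSO. Fluorescence from dye bound to dead-cell DNA was read during 40 h treatment.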

[5] = A CellTox Green Cytotoxicity Assay to monitor cytotoxicity in HEK293 cells - 40 hour (AID 1224871); note: nearly all actives have a fitted effect of over 45% in size; note: potency is the fitted concentration of half-maximal effect
How it was run: as §1

[6] = qHTS RealTime-Glo MT Cell Viability Assay in HEK293 cells - 16 hour (AID 1224872); note: nearly all actives have a fitted effect of over 50% in size; note: potency is the fitted concentration of half-maximal effect
How it was run: (§2)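 Cells + reagent dispensed (600 cells/well, HEK293) → 5 h at 37 C/5% CO2 → 23 nL compound in DMSO pinned → 40 h at 37 C → luminescence read at 0, 8, 16, 24, 32, 40 h.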

[7] = qHTS RealTime-Glo MT Cell Viability Assay in HepG2 cells - 8 hour (AID 1224873); note: nearly all actives have a fitted effect of over 55% in size
How it was run: (§3)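 Real-time viability: cells seeded at 600 per well together with NanoLuc and cell-permeant prosubstrate, compounds added after 5 h incubation. Luminescence tracked at 0, 8, 16, 24, 32 and 40 h of exposure.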

[8] = qHTS RealTime-Glo MT Cell Viability Assay in HEK293 cells - 40 hour (AID 1224874); conditions: RealTime-Glo luminescence; max response: active compounds read low; note: nearly all actives have a fitted effect of over 50% in size; note: potency is the fitted concentration of half-maximal effect
How it was run: (§4)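 HEK293 cells mixed with RealTime-Glo reagents (NanoLuc plus cell-permeant prosubstrate) at 600 cells/well, preincubated 5 h at 37 C/5% CO2, then given 23 nL compound in DMSO. Nonlytic luminescence from viable cells was read at 0, 8, 16, 24, 32 and 40 h.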

[9] = A CellTox Green Cytotoxicity Assay to monitor cytotoxicity in HEK293 cells - 24 hour (AID 1224875); note: nearly all actives have a fitted effect of over 45% in size; note: potency is the fitted concentration of half-maximal effect
How it was run: as §1

[10] = A CellTox Green Cytotoxicity Assay to monitor cytotoxicity in HepG2 cells - 16 hour (AID 1224876); note: nearly all actives have a fitted effect of over 45% in size; note: potency is the fitted concentration of half-maximal effect
How it was run: (§5)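 HepG2 cells were seeded together with the CellTox Green dye at 600 cells/well, left 5 h at 37 C/5% CO2, then given compounds in DMSO. Fluorescence from dye bound to dead-cell DNA was read repeatedly over 40 h of treatment at 37 C.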

[11] = A CellTox Green Cytotoxicity Assay to monitor cytotoxicity in HepG2 cells - 24 hour (AID 1224878); note: nearly all actives have a fitted effect of over 45% in size; note: potency is the fitted concentration of half-maximal effect
How it was run: as §5

[12] = qHTS RealTime-Glo MT Cell Viability Assay in HepG2 cells - 24 hour (AID 1224867); note: nearly all actives have a fitted effect of over 50% in size
How it was run: (§6)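 Real-time, nonlytic viability: 600 HepG2 cells/well mixed with NanoLuc enzyme plus prosubstrate; 5 h settle, compound (DMSO) added by pintool; luminescence monitored over 40 h at 37 C.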

[13] = qHTS RealTime-Glo MT Cell Viability Assay in HEK293 cells - 32 hour (AID 1224868)
How it was run: as §2

[14] = qHTS RealTime-Glo MT Cell Viability Assay in HepG2 cells - 40 hour (AID 1224870); note: nearly all actives have a fitted effect of over 50% in size
How it was run: as §3

[15] = qHTS RealTime-Glo MT Cell Viability Assay in HepG2 cells - 32 hour (AID 1224877); note: nearly all actives have a fitted effect of over 55% in size
How it was run: as §6

[16] = A CellTox Green Cytotoxicity Assay to monitor cytotoxicity in HepG2 cells - 40 hour (AID 1224879); note: nearly all actives have a fitted effect of over 40% in size; note: potency is the fitted concentration of half-maximal effect
How it was run: as §5

[17] = qHTS RealTime-Glo MT Cell Viability Assay in HEK293 cells - 0 hour (AID 1224880)
How it was run: as §4

[18] = qHTS assay to identify small molecule agonists of H2AX - cell viability counter screen (AID 1224847; calls by dose curve; note: top concentration of the series differs between compounds; nearly all actives have a fitted effect of over 30% in size)
How it was run: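 We seed wild-type CHO-K1 cells overnight, treat them for 3 hr at 37C with compounds in 15-concentration series, and quantify remaining viability by CellTiter-Glo luminescence.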

[19] = qHTS assay to identify small molecule agonists of the hypoxia (HIF-1) signaling pathway (AID 1224846; active = well fitted activation curve with a large enough effect in the signal ratio in the repeat runs, not every such curve was filed as active; the % refers to the signal ratio)
How it was run: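 HRE-bla ME-180 cells (beta-lactamase reporter under hypoxia response element) were plated at 2,000 cells/well in medium with 0.5% dialyzed FBS, rested 5 hrs, then given compounds in DMSO for 17 hrs at 37C, 5% CO2. Reporter induction was read with CCF4-AM FRET substrate.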

Row | SMILES | Potency [1] | Potency [2] | activity change, positive = activation [3] | Potency [4] | Potency [5] | Potency [6] | Potency [7] | max response [8] [%] | Potency [9] | Potency [10] | Potency [11] | Potency [12] | Potency [13] | Potency [14] | Potency [15] | Potency [16] | Potency [17] | Potency [18] | Potency [8] | Potency [19]
1 | NC(=O)N1C(=O)C(C(=O)c2cc(Cl)cs2)c2cc(F)c(Cl)cc21 (configuration not stated) | inactive | inactive | -9.34% | inactive | inactive | inactive | inactive | -0.493 | inactive | inactive | inactive | – | – | – | – | – | – | – | – | –
2 | O=C(Nc1ccc(Oc2ccc(Cl)cc2)c(Cl)c1)c1cc(I)cc(I)c1O | inactive | – | -35.9% [at 42.5 µM] | inactive | inactive | inactive | inactive | 2.12 | inactive | – | inactive | inactive | inactive | inactive | inactive | inactive | inactive | – | – | –
3 | Cc1cccc(CN2CCN(C(c3ccccc3)c3ccc(Cl)cc3)CC2)c1 (configuration not stated) | inactive | 26.6 µM (active) | -29.2% [at 42.5 µM] | inactive | inactive | inactive | inactive | -13.7 | inactive | inactive | inactive | inactive | – | inactive | inactive | inactive | inactive | – | – | –
4 | CCCCN(CCCC)c1ccc(C(=O)c2ccccc2C(=O)O)c(O)c1 | – | 55 µM (active) | -39.4% | – | – | inactive | inactive | -24.6 | – | inactive | – | inactive | inactive | inactive | inactive | – | inactive | – | – | –
5 | CCCC(=O)OC[C@@H](OC(=O)CCC)[C@@H](OC(=O)CCC)[C@H](Cn1c2nc(=O)[nH]c(=O)c-2nc2cc(C)c(C)cc21)OC(=O)CCC | – | 29.8 µM (active) | -44.5% [at 42.5 µM] | 19 µM (active) | 21.3 µM (active) | – | – | -24.9 | 21.3 µM (active) | – | 21.3 µM (active) | – | – | inactive | – | 21.3 µM (active) | inactive | inactive | – | –
6 | Nc1ccc2c3c(cccc13)-c1ccccc1-2 | inactive | – | – | 22.1 µM (active) | 39.3 µM (active) | 24.8 µM (active) | inactive | – | 44.1 µM (active) | 39.3 µM (active) | 44.1 µM (active) | inactive | – | inactive | inactive | 44.1 µM (active) | inactive | inactive | 27.8 µM (active) | –
7 | S=c1[nH]c2ccccc2s1 | – | 54.5 µM (active) | -59.1% | – | – | inactive | inactive | – | 43.6 µM (active) | – | – | inactive | inactive | inactive | inactive | inactive | inactive | inactive | – | inactive
